Test results reported in ChEMBL document CHEMBL1961873, “Compounds: GSK PKIS; Assays: Nanosyn kinase panel” (2012).

What follows are compounds tested against Tyrosine-protein kinase JAK1 (Homo sapiens) (UniProt P23458). Conditions: at 1 µM.
Tyrosine-protein kinase JAK1 (Homo sapiens), sequence (P23458 whole entry): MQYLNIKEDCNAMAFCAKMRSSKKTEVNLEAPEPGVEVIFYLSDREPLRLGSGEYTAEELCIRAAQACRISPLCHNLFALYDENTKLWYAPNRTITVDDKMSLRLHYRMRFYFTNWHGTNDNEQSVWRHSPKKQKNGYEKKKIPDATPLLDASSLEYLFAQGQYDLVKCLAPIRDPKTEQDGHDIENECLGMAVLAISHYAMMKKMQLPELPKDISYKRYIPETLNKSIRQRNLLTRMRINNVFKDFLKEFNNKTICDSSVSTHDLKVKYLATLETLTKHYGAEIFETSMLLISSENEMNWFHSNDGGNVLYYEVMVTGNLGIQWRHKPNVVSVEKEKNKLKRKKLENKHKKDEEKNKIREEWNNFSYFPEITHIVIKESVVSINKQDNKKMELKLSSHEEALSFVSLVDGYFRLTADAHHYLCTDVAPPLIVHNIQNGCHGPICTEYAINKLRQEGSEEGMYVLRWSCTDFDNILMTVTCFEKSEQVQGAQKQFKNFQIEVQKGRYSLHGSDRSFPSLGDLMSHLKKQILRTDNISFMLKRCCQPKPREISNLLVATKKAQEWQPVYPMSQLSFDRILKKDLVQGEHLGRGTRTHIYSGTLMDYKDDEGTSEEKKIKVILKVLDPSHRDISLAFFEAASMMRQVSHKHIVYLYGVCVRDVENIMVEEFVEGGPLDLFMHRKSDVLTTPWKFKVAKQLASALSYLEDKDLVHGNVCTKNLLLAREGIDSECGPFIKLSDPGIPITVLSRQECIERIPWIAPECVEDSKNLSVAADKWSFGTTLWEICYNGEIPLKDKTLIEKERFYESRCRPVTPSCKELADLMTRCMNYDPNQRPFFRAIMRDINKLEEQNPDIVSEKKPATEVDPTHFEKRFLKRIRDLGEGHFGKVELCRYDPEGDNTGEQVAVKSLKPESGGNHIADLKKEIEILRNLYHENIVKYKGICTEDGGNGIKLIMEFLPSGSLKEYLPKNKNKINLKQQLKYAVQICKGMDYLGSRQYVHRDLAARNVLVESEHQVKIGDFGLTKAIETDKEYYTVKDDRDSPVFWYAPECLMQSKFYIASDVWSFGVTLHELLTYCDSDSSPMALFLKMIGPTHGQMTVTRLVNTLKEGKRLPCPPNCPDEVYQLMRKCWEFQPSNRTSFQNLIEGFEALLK
N#Cc1c(NC(=O)c2cccc3ccccc23)sc2c1CCCC2 was tested, and the inhibition was 3.68%. COc1cc(C=NNc2ncnc3c2cnn3-c2ccccc2)ccc1O gave an inhibition of 3.21%. Work on CC(C)=Cc1cccc2c1/C(=N/Nc1ccc(S(N)(=O)=O)cc1)C(=O)N2 yielded an inhibition of 17.6%. In the case of Cc1ccc(NC(=O)c2ccnc(N3CCCC3)c2)cc1-c1ccc(C(=O)NCC2CC2)cc1, the inhibition is reported as 5.32%. Nc1nc(-c2ccc3c(c2)C(=Cc2cc(Br)c(O)c(Br)c2)C(=O)N3)cs1 was tested, and the inhibition was -0.48%. Work on CS(=O)(=O)CCNCc1ccc(-c2ccc3ncnc(Nc4ccc(OCc5cccc(F)c5)c(C(F)(F)F)c4)c3c2)o1 yielded an inhibition of 13.3%. Compound COc1ccc(-c2coc3ncnc(N)c23)cc1 has an inhibition of 2.67%. In the case of CCCN1CCC=C(c2ccc(Nc3nc(Nc4ccccc4C(N)=O)c4cc[nH]c4n3)c(C)c2)C1, the inhibition is reported as 3.46%. For O=C1NC(=O)C(c2cccc(Cl)c2)=C1Nc1ccc(O)c(Cl)c1, the inhibition was 7.81%. Compound COc1cc2ncn(-c3cc(O[C@H](C)c4ccccc4Cl)c(C(N)=O)s3)c2cc1OC has an inhibition of 21.9%. CC1=C(C(=O)Nc2ccc3[nH]ncc3c2)C(c2ccc3ccccc3c2)CC(=O)N1 (stereo unspecified) showed an inhibition of 29.5%. Compound O=C1NC(=O)C(c2ccc(Cl)cc2)=C1Nc1ccc(Cl)c(C(=O)O)c1 has an inhibition of -7.51%. c1cnn2ncc(-c3ccnc(Nc4ccc5c(c4)OCCO5)n3)c2c1 gave an inhibition of 19.7%. COc1cc2ncn(-c3cc(O[C@@H](C)c4ccccc4Cl)c(C(N)=O)s3)c2cc1OC showed an inhibition of 3.27%. CCn1c(-c2nonc2N)nc2c(C#CC(C)(C)O)nc(CN3CCCC3)cc21 showed an inhibition of 3.25%. Compound CCn1c(-c2nonc2N)nc2ccncc21 has an inhibition of 6.51%. Work on CNC(=O)c1cncc(/C=C/c2c(Cl)cccc2Cl)c1 yielded an inhibition of 2.48%. With Cc1nnc(-c2ccc(C)c(-c3ccc(C(=O)Nc4cccc(C#N)c4)cc3)c2)o1 the inhibition was 6.74%. For CN(C)c1cc2c(Nc3ccc4nc(Cc5ccccc5)[nH]c4c3)ncnc2cn1, the inhibition was 8.16%. Compound Cc1cccc(-c2n[nH]cc2-c2ccc3ncccc3n2)n1 has an inhibition of 3.85%. CS(=O)(=O)CCN(CC#N)Cc1ccc(-c2ccc3ncnc(Nc4ccc(OCc5cccc(F)c5)c(Cl)c4)c3c2)o1 showed an inhibition of 1.2%. With CCn1c(-c2nonc2N)nc2c(C#CC(C)(C)O)nc(OC[C@@H](N)c3ccccc3)cc21 the inhibition was 2.1%. CC(=O)Nc1cccc(C#Cc2cncnc2Nc2ccc(OCc3cccc(F)c3)c(Cl)c2)n1 gave an inhibition of 14.8%. CC1=C(C(=O)Nc2ccc3[nH]ncc3c2)C(c2ccc(Cl)c(Cl)c2)CC(=O)N1 (stereo unspecified) was tested, and the inhibition was 36.6%. For O=C1Nc2ccc(C(=O)c3ccco3)cc2C1=Cc1cc(Cl)c(O)c(Cl)c1, the inhibition was 7.05%. CS(=O)(=O)Nc1ccc(N/C=C2\C(=O)Nc3ccccc32)cc1 gave an inhibition of 5.33%. Work on COc1cc2ncn(-c3cc(OCc4ccccc4Cl)c(C(N)=O)s3)c2cc1OC yielded an inhibition of 5.86%. Compound Fc1cccc(COc2ccc(Nc3ncnc4sc(-c5cccs5)cc34)cc2Cl)c1 has an inhibition of -0.37%. For [O-][S+]1CCN(Cc2ccc(-c3ccc4ncnc(Nc5ccc(OCc6ccccc6)c(F)c5)c4c3)o2)CC1, the inhibition was 0.63%. In the case of Cc1ccc(C(=O)NC2CCCCC2)cc1-c1ccc(C(=O)NCC2CC2)cc1, the inhibition is reported as 9.1%. For Cc1nn(C)c2cc(N(C)c3ccnc(Nc4cccc(S(N)(=O)=O)c4)n3)ccc12, the inhibition was 54.9%. With CCN1CCC(CC(=O)Nc2n[nH]c3nc(-c4cccs4)c(Br)cc23)CC1 the inhibition was -3.93%. For COc1ccc(-c2nn3ncccc3c2-c2ccnc(Nc3ccc(Cl)c(C(F)(F)F)c3)n2)cc1, the inhibition was 10.6%.

These compounds were tested against Tyrosine-protein kinase JAK2 (Homo sapiens) (UniProt O60674). Conditions: at 0.1 µM.
Tyrosine-protein kinase JAK2 (Homo sapiens), sequence (O60674 whole entry): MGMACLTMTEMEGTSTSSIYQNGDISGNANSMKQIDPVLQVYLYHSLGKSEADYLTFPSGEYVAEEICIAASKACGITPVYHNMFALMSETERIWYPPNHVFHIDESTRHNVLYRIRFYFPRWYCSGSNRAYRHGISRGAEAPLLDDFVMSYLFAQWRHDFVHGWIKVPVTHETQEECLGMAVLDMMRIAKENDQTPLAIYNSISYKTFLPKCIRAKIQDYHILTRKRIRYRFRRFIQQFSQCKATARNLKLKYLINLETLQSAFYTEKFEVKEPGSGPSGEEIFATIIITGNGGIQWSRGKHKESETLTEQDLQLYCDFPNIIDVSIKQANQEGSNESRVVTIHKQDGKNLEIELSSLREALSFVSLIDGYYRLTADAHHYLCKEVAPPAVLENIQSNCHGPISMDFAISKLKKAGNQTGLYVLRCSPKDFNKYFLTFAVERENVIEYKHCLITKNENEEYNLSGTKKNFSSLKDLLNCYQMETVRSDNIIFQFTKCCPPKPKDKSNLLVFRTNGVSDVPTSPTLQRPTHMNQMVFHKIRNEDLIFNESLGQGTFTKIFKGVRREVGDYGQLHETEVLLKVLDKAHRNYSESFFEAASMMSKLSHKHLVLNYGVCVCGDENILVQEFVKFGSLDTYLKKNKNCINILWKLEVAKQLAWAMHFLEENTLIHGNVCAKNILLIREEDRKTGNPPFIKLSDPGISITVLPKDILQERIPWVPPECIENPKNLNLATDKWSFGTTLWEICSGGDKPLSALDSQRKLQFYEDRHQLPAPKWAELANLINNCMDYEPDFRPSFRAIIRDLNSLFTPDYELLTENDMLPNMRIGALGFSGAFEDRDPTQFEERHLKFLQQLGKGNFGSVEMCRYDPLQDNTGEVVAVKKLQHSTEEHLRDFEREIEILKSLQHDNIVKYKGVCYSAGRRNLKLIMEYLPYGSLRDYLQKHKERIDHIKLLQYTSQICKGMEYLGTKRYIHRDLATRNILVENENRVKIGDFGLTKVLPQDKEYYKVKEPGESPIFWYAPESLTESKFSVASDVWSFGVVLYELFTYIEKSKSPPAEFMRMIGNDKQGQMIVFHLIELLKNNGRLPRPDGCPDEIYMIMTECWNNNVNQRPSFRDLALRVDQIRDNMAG
N#Cc1c(NC(=O)c2cccc3ccccc23)sc2c1CCCC2 gave an inhibition of 1.62%. With COc1cc(C=NNc2ncnc3c2cnn3-c2ccccc2)ccc1O the inhibition was 1.26%. For CC(C)=Cc1cccc2c1/C(=N/Nc1ccc(S(N)(=O)=O)cc1)C(=O)N2, the inhibition was 2.18%. In the case of Cc1ccc(NC(=O)c2ccnc(N3CCCC3)c2)cc1-c1ccc(C(=O)NCC2CC2)cc1, the inhibition is reported as 1.37%. For Nc1nc(-c2ccc3c(c2)C(=Cc2cc(Br)c(O)c(Br)c2)C(=O)N3)cs1, the inhibition was -0.72%. In the case of CS(=O)(=O)CCNCc1ccc(-c2ccc3ncnc(Nc4ccc(OCc5cccc(F)c5)c(C(F)(F)F)c4)c3c2)o1, the inhibition is reported as 0.47%. For COc1ccc(-c2coc3ncnc(N)c23)cc1, the inhibition was 1.71%. Work on CCCN1CCC=C(c2ccc(Nc3nc(Nc4ccccc4C(N)=O)c4cc[nH]c4n3)c(C)c2)C1 yielded an inhibition of 2.19%. Work on O=C1NC(=O)C(c2cccc(Cl)c2)=C1Nc1ccc(O)c(Cl)c1 yielded an inhibition of 0.65%. With COc1cc2ncn(-c3cc(O[C@H](C)c4ccccc4Cl)c(C(N)=O)s3)c2cc1OC the inhibition was 1.66%. CC1=C(C(=O)Nc2ccc3[nH]ncc3c2)C(c2ccc3ccccc3c2)CC(=O)N1 (stereo unspecified) was tested, and the inhibition was 2.05%. Compound O=C1NC(=O)C(c2ccc(Cl)cc2)=C1Nc1ccc(Cl)c(C(=O)O)c1 has an inhibition of -0.25%. For c1cnn2ncc(-c3ccnc(Nc4ccc5c(c4)OCCO5)n3)c2c1, the inhibition was 2.1%. With COc1cc2ncn(-c3cc(O[C@@H](C)c4ccccc4Cl)c(C(N)=O)s3)c2cc1OC the inhibition was 2.38%. Compound CCn1c(-c2nonc2N)nc2c(C#CC(C)(C)O)nc(CN3CCCC3)cc21 has an inhibition of 0.37%. CCn1c(-c2nonc2N)nc2ccncc21 showed an inhibition of 0.33%. For CNC(=O)c1cncc(/C=C/c2c(Cl)cccc2Cl)c1, the inhibition was 1.58%. Work on Cc1nnc(-c2ccc(C)c(-c3ccc(C(=O)Nc4cccc(C#N)c4)cc3)c2)o1 yielded an inhibition of -0.14%. With CN(C)c1cc2c(Nc3ccc4nc(Cc5ccccc5)[nH]c4c3)ncnc2cn1 the inhibition was 2.34%. For Cc1cccc(-c2n[nH]cc2-c2ccc3ncccc3n2)n1, the inhibition was -0.23%. With CS(=O)(=O)CCN(CC#N)Cc1ccc(-c2ccc3ncnc(Nc4ccc(OCc5cccc(F)c5)c(Cl)c4)c3c2)o1 the inhibition was 1.36%. Compound CCn1c(-c2nonc2N)nc2c(C#CC(C)(C)O)nc(OC[C@@H](N)c3ccccc3)cc21 has an inhibition of 0.33%. In the case of CC(=O)Nc1cccc(C#Cc2cncnc2Nc2ccc(OCc3cccc(F)c3)c(Cl)c2)n1, the inhibition is reported as -1.97%. With CC1=C(C(=O)Nc2ccc3[nH]ncc3c2)C(c2ccc(Cl)c(Cl)c2)CC(=O)N1 (stereo unspecified) the inhibition was 1.94%. Work on O=C1Nc2ccc(C(=O)c3ccco3)cc2C1=Cc1cc(Cl)c(O)c(Cl)c1 yielded an inhibition of 2.07%. Work on CS(=O)(=O)Nc1ccc(N/C=C2\C(=O)Nc3ccccc32)cc1 yielded an inhibition of -0.93%. Compound COc1cc2ncn(-c3cc(OCc4ccccc4Cl)c(C(N)=O)s3)c2cc1OC has an inhibition of 0.18%. In the case of Fc1cccc(COc2ccc(Nc3ncnc4sc(-c5cccs5)cc34)cc2Cl)c1, the inhibition is reported as -0.63%. With [O-][S+]1CCN(Cc2ccc(-c3ccc4ncnc(Nc5ccc(OCc6ccccc6)c(F)c5)c4c3)o2)CC1 the inhibition was 0.4%. With Cc1ccc(C(=O)NC2CCCCC2)cc1-c1ccc(C(=O)NCC2CC2)cc1 the inhibition was 3.28%. Work on Cc1nn(C)c2cc(N(C)c3ccnc(Nc4cccc(S(N)(=O)=O)c4)n3)ccc12 yielded an inhibition of 7.43%. For CCN1CCC(CC(=O)Nc2n[nH]c3nc(-c4cccs4)c(Br)cc23)CC1, the inhibition was -1.09%. With COc1ccc(-c2nn3ncccc3c2-c2ccnc(Nc3ccc(Cl)c(C(F)(F)F)c3)n2)cc1 the inhibition was -0.46%.
